Screening results deposited in PubChem by several laboratories.
BoNT-F LC inh = inhibitors of Botulinum neurotoxin F light chain protease | 0.22% of 360,000 active | Multiplex microsphere protease cleavage assay, flow cytometry | inhibition, % at 10 µM; in the data active = inhibition above about 35%, passing the limit was not always enough; inconclusive = no clear call, values can overlap the other calls
BoNT A protease = BoNT A light chain protease inhibition; multiplex microsphere protease substrate cleavage, flow cytometry; inhibition, % at 10 µM; 0.17% of 360,000 active
Bead autofluor = compound fluorescence in toxin protease inhibitor counterscreen | compound autofluorescence counterscreen, microsphere flow cytometry; hits give high values | fluorescence intensity (no concentration beside the values) | 3.1% of 360,000 active; in the data active = fluorescence intensity above about 16000; inconclusive = no clear call, values can overlap the other calls
Anthrax LF inh2 = blocks Bacillus anthracis lethal factor protease; P15917; 0.12% of 360,000 active; inhibition, % at 10 µM; multiplex microsphere protease cleavage assay, LF
GDH-TPI inh = inhibits GDH-TPI coupling enzymes, artifact for Mtb FBA screen; inhibition, % at 4.8 µM; AID 588335; 1.2% of 360,000 active; GDH-TPI coupled enzyme counterscreen, NADH absorbance; in the data active = inhibition above about 30%
Mtb FBA inh = inhibitors of M. tuberculosis fructose-bisphosphate aldolase. purified M. tuberculosis FBA, fluorescence read-out. AID 588726. P9WQA3. inhibition, % at 1 µM. 2.3% of 360,000 active; in the data active = inhibition above about 27%
Target sequence (P9WQA3 whole entry, looked up): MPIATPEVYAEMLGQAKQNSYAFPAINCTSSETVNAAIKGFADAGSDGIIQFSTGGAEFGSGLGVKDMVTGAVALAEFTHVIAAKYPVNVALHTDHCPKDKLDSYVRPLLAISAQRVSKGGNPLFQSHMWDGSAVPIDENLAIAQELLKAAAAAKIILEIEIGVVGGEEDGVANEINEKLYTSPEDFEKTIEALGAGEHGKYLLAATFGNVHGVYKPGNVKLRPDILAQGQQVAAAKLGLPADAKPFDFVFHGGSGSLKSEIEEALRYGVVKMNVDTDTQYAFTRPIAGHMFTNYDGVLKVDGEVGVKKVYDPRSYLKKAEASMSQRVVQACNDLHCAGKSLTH
BoNT-A LC CP1 = inhibitors of Botulinum neurotoxin A light chain protease | multiplex microsphere protease assay, flow cytometry | 3% of 720 active | shares compounds with BoNT-F LC inh | AID 602139 | inhibition, % at 10 µM; in the data active = inhibition above about 32%
BoNTF LC inh 1 = BoNT/F light chain protease inhibition; multiplex microsphere protease cleavage assay, flow cytometry; 720 tested, under 10 active; shares compounds with BoNT-F LC inh; inhibition, % at 10 µM; call rule not given here
LF protease CP1 = inhibitors of Bacillus anthracis lethal factor protease; shares compounds with BoNT-F LC inh; multiplex microsphere protease cleavage assay, LF; inhibition, % at 10 µM; 720 tested, under 10 active; AID 602142; call rule not given here
Of the large screens only hits and unclear results are named; the others gave an inactive call (follow-up assays come after a bar, where shown). In the library only some 6.7% were active in any assay of this set; here they are far more common. Cut-off read from the data, not from the text of the source, unless noted: active = inhibition above about 30%; inconclusive = no clear call, values can overlap the other calls; inactive = below that.

O=C(CN1CCOCC1)Nc1ccc(Cl)cn1	Bead autofluor inconclusive, Anthrax LF inh2 32 | BoNT-A LC CP1 inactive | BoNTF LC inh 1 inactive | LF protease CP1 inactive
CCOC(=O)C(=CNc1ccccc1Cl)C(=O)OCC	none
CCOc1ccc(-c2nc(CSc3nncs3)cs2)cc1OC	BoNT-F LC inh 41, Bead autofluor inconclusive | BoNT-A LC CP1 inactive | BoNTF LC inh 1 inactive | LF protease CP1 inactive
CN(C)c1nc(C(=O)NN)nc(N(C)C)n1	none
NC(=O)Cn1nc(-c2ccccc2)nc1-c1ccccc1	BoNT-F LC inh inconclusive, Anthrax LF inh2 31 | BoNT-A LC CP1 inactive | BoNTF LC inh 1 inactive | LF protease CP1 inactive
Cc1ccc2cc(C(c3nnnn3C(C)(C)C)N3CCCCCC3)c(=O)[nH]c2c1 (stereo unspecified)	none | BoNT-A LC CP1 inactive | BoNTF LC inh 1 inactive | LF protease CP1 inactive
O=C(c1nn2c(C(F)(F)F)cc(-c3cccs3)nc2c1Br)N1CCCc2ccccc21	BoNT A protease 47 | BoNT-A LC CP1 inactive | BoNTF LC inh 1 inactive | LF protease CP1 inactive
CCC(C)(C)n1nnnc1C(c1cc2cc(C)cc(C)c2[nH]c1=O)N1CCN(C(=O)c2ccco2)CC1 (stereo unspecified)	none | BoNT-A LC CP1 inactive | BoNTF LC inh 1 inactive | LF protease CP1 inactive
c1csc(-c2nc3nc4ccccc4nc3n2Cc2ccc3c(c2)OCO3)c1	BoNT A protease 51, Anthrax LF inh2 34 | BoNT-A LC CP1 inactive | BoNTF LC inh 1 inactive | LF protease CP1 inactive
CCOC(=O)C1CCN(Cc2nc3ccc(Cl)cc3n2CCO)CC1	none
O=C(Nc1ccc(Nc2ccncc2)cc1)c1ccc([N+](=O)[O-])cc1	Anthrax LF inh2 36 | BoNT-A LC CP1 inactive | BoNTF LC inh 1 inactive | LF protease CP1 inactive
CSc1ccccc1NC(=O)COc1ccc(Cl)cc1C	none
CCN(CC)C(=O)C(Sc1ccccc1)c1ccccc1 (stereo unspecified)	BoNT-F LC inh 57, Bead autofluor inconclusive, Anthrax LF inh2 inconclusive | BoNT-A LC CP1 inactive | BoNTF LC inh 1 inactive | LF protease CP1 inactive
Cc1[nH]c2ccc(Br)cc2c(=O)c1CN1CCCCC1	BoNT-F LC inh 52, BoNT A protease inconclusive | BoNT-A LC CP1 inactive | BoNTF LC inh 1 inactive | LF protease CP1 inactive
Cc1nnc(SCC(=O)NC(C)(C)C)n1C1CCCCC1	BoNT-F LC inh 40 | BoNT-A LC CP1 inactive | BoNTF LC inh 1 inactive | LF protease CP1 inactive
Cc1cccc(NC(=O)Nc2ccccc2)n1	none
CCS(=O)(=O)c1nc(S(=O)(=O)c2ccc(C)cc2)c(NCCCN2CCCC2=O)s1	none
COc1cccc(-c2ncc3ccccn23)c1	none | BoNT-A LC CP1 inactive | BoNTF LC inh 1 inactive | LF protease CP1 inactive
CCC(SC1=Nc2ccccc2C2=NC(CC(C)C)C(=O)N12)C(=O)Nc1ccc2c(c1)OCO2 (stereo unspecified)	none
Cn1c(SCC(=O)NC2(C#N)CCCCC2)nnc1-c1cccnc1	none
COc1ccc(Cl)cc1C1=NOC2(CCC2)C(=O)N1Cc1cccc(C#N)c1	none
CCCCNC(=O)Cn1cnc([N+](=O)[O-])n1	BoNT-F LC inh 40 | BoNT-A LC CP1 inactive | BoNTF LC inh 1 inactive | LF protease CP1 inactive
Cc1ccc(F)c(S(=O)(=O)NC(=O)C2(C)CCN2C(=O)Cc2ccc(Cl)cc2Cl)c1 (stereo unspecified)	none
O=C(O)C1CCCCC1C(=O)NCCCN1CCCC1=O (stereo unspecified)	BoNT-F LC inh 48 | BoNT-A LC CP1 inactive | BoNTF LC inh 1 inactive | LF protease CP1 inactive
COc1ccc(-c2cc3ccc(OCC(C)=O)cc3oc2=O)cc1OC	none
CCN1CCN(c2cc(C)c3cc(NC(=O)CCC(=O)Nc4ccc(OC)c(OC)c4)ccc3n2)CC1	none
Cc1c(NC(=O)c2ccccc2N(C)S(=O)(=O)c2ccccc2)c(=O)n(-c2ccccc2)n1C	BoNT-F LC inh 48, BoNT A protease 44 | BoNT-A LC CP1 inactive | BoNTF LC inh 1 inactive | LF protease CP1 inactive
CCOC(=O)N1CCN(C(=O)c2cc3c(=O)[nH]c4ccccc4c3s2)CC1	none
CSc1nc2ncnc(N)c2[nH]1	Anthrax LF inh2 inconclusive
COc1ccc2cc(C(c3nnnn3CCc3ccccc3)N3CCC(O)CC3)c(=O)[nH]c2c1 (stereo unspecified)	BoNT-F LC inh active, BoNT A protease 30, Bead autofluor 38811 | BoNT-A LC CP1 inactive | BoNTF LC inh 1 inactive | LF protease CP1 inactive
CCC(C)(C)n1nnnc1C(c1cc2cc(C)ccc2[nH]c1=O)N1CCCC1 (stereo unspecified)	BoNT A protease inconclusive, Bead autofluor 21937 | BoNT-A LC CP1 inactive | BoNTF LC inh 1 inactive | LF protease CP1 inactive
N#Cc1c(-c2ccc([N+](=O)[O-])cc2)nc2n(c1=O)CCS2	none
Cc1cccc(-c2cc3nc(C)cc(NCCCN(C)C)n3n2)c1	none
Cc1nc2c(c(=O)n1CCC(C)C)c1nc3ccccc3nc1n2CC1CCCO1 (stereo unspecified)	none
CC(C)(C)OC(=O)N1CCC[C@H]1C(=O)N/N=C/c1cccc2cccnc12	none
CCN(C(=O)COC(=O)Cc1cccc2ccccc12)C1CCS(=O)(=O)C1 (stereo unspecified)	none
Nc1ccccc1NC1CCCCC1	BoNT A protease 74 | BoNT-A LC CP1 inactive | BoNTF LC inh 1 inactive | LF protease CP1 inactive
CCN(Cc1ccccc1)C(c1cc2ccc(C)cc2[nH]c1=O)c1nnnn1CCOC (stereo unspecified)	BoNT A protease inconclusive, Bead autofluor inconclusive, Anthrax LF inh2 inconclusive | BoNT-A LC CP1 inactive | BoNTF LC inh 1 inactive | LF protease CP1 inactive
COc1ccc(-c2cc3ncc(-c4ccccc4)c(N)n3n2)cc1	none
COCC1CCN(C(=O)c2cc(COc3ccc(-n4cncn4)cc3)on2)CC1	none
COc1ccc(Cn2nnnc2C(c2cc3cc(C)ccc3[nH]c2=O)N2CCOCC2)cc1 (stereo unspecified)	Bead autofluor 22468 | BoNT-A LC CP1 inactive | BoNTF LC inh 1 inactive | LF protease CP1 inactive
COc1cc(-c2ncc3ccccn23)cc(OC)c1OC	none | BoNT-A LC CP1 inactive | BoNTF LC inh 1 inactive | LF protease CP1 inactive
CCN(c1cccc(C)c1)c1ncnc2nc[nH]c12	none
CCOC(=O)N1c2ccccc2Sc2ccccc21	none
CC(=O)c1cnn(-c2c(Cl)cc(Cl)cc2Cl)c1C	BoNT-F LC inh 38 | BoNT-A LC CP1 inactive | BoNTF LC inh 1 inactive | LF protease CP1 inactive
CC(=O)c1c(C)[nH]c(C(=O)CSc2nnc(C3CCCCC3)n2N)c1C	none
